Assay results reported in article PMC5540273 (PLoS ONE, 2017).

How the values were obtained:
Settings in all cases: concentration: 1 μM, replicates: in singlicate; n = 1
FAK = test system: T1, FAK
T1 construct: gene PTK2

FER = test system: FER
FES = test system: FES
FGFR1 = test system: FGFR1
FGFR2 = test system: FGFR2
FGFR3 = test system: FGFR3
FGFR4 = test system: FGFR4
FGR = test system: FGR
FLT1 = test system: FLT1
FLT3-autoinhibited = test system: FLT3-autoinhibited
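Note: KINOMEscan kinase panel screen.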

SMILES	%Inh (FAK) [%]	%Inh (FER) [%]	%Inh (FES) [%]	%Inh (FGFR1) [%]	%Inh (FGFR2) [%]	%Inh (FGFR3) [%]	%Inh (FGFR4) [%]	%Inh (FGR) [%]	%Inh (FLT1) [%]	%Inh (FLT3-autoinhibited) [%]
Cc1cccc(-c2nc(-c3ccc(S(C)(=O)=O)cc3)sc2-c2ccnc(NCCc3ccccc3)c2)c1	0	0	0	5	1	0	0	0	18	0
CCCc1ccc(S(=O)(=O)NC2CCN(c3ccnc(Nc4ccc(F)cc4)n3)C2)cc1 (stereo not drawn) [GSK1379715]	0	0	0	0	0	2	11	23	18	0
Cl.Oc1ccc(-c2nc(-c3ccccc3)[nH]c2-c2ccncc2)cc1 [SB-428218]	0	0	17	0	4	0	9	62	0	0
O=C1NC(=O)C(N2CCc3ccccc32)=C1c1ccccc1Cl [SB-373598]	0	34	15	7	15	33	9	21	6	0
Cl.O=C(Nc1cccc(-c2nn3ncccc3c2-c2ccnc(Nc3cccnc3)n2)c1)c1c(F)cccc1F [GSK312879]	0	10	11	8	0	23	8	40	45	4
Cc1nnc(-c2ccc3occ(-c4ccc(S(C)=O)cc4)c3c2)[nH]1 (stereo not drawn)	0	0	14	0	0	0	3	19	0	31
COc1cc2ncn(-c3cc(OCC4CCCO4)c(C(N)=O)s3)c2cc1OC (stereo not drawn) [GSK204607]	0	9	11	0	0	24	0	29	20	0
C[C@@H]1CCCCN1c1cc(-c2ccc3c(N)n[nH]c3c2)nc(N)n1 [GSK2258759]	0	0	0	0	0	7	3	17	14	0
Cl.c1ccc(-c2n[nH]cc2-c2ccnc(-c3ccc(CN4CCOCC4)cc3)c2)nc1 [GW776245]	31	3	3	0	15	20	1	22	26	0
Fc1cc(Cl)ccc1Nc1ccnc2cc(I)ccc12 [GW551191]	0	0	0	8	18	0	5	30	30	0
COc1ccc(C2=C(Nc3cccc(C(=O)O)c3)C(=O)NC2=O)cc1 [SB-390765]	13	0	21	13	13	14	0	6	4	17
O=c1cc(N2CCOCC2)nc2n(Cc3cccc(Cl)c3Cl)ccn12 [GSK2286295]	0	12	12	0	0	5	12	16	26	0
Cl.NC(=O)c1cccc(Nc2nccc(Nc3ccc(Oc4cccc(Cl)c4)c(Cl)c3)n2)c1 [GW659008]	0	9	0	18	0	0	0	52	36	0
COc1cc2nccc(Nc3ccc(NC(=O)c4ccc(C)cc4)c(O)c3)c2cc1OC.Cl [GW440132]	0	45	5	22	22	2	6	37	30	0
Cc1cccc(-c2nc(C)cc(Nc3ccncc3)n2)n1 [GSK257997]	0	42	0	7	14	16	0	8	32	0
CN1C(=O)C(Nc2ccc(Cl)c(C(=O)O)c2)=C(c2ccc(Cl)cc2)C1=O [SB-404290]	7	5	0	0	0	0	0	0	0	22
Cc1ccc(NC(=O)Nc2cccc(Cl)c2)cc1-c1ccc(C(=O)Nc2ccncc2)cc1 [GSK1398468]	0	6	9	0	0	7	5	30	25	14
Cc1c(Cn2ccn3c(=O)cc(N4CCOCC4)nc23)cccc1C(F)(F)F [GSK2289044]	0	7	23	0	19	28	5	14	0	0
